Measured values: PubChem BioAssay (NCI)
Compounds without any hit were thinned out: in the full panel of roughly 83,000, 20% have a hit.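 Growth was measured after 48 h exposure to one concentration of compound in 96-well plates. Values under 10 count as active.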 A number with no mark means an inactive call. The source made the active and inactive calls.

Test system: MDA-MB-468 breast
Assay: NCI-60 one-dose screen, 48 h (100 = growth as untreated, 0 = no growth, -100 = all killed)
Settings: 10 µM unless noted

How did the growth turn out when `Clc1cc(Cl)c(Cl)nn1` was run?
Its growth is 102%.

How did the growth turn out when `C=C(C)[C@@H]1CC[C@]2(COC(=O)c3ccccc3C(=O)O)CC[C@]3(C)[C@H](CC[C@@H]4[C@@]5(C)CC[C@H](OC(=O)c6ccccc6C(=O)O)C(C)(C)[C@@H]5CC[C@]43C)[C@@H]12` was run?
The growth was -22.5% [100 µM] (active).

For `C#Cc1cc2c(N)c(C(=O)c3cc(OC)c(OC)c(OC)c3)[nH]c2cc1OC`, which growth is on record?
The growth was 9.88% (active).

With `CC(C)Cc1cc(CNC(=O)C2[C@H]3CN(C(=O)c4ccccc4)C[C@@H]23)nn1-c1ccccc1` (some centres undefined) as the compound, how does the growth read?
Its growth is 88.9%.

How did the growth turn out when `Cc1ccc(N)cc1F` was run?
The growth was 100%.

`COc1ccc(/C=C/C(=O)c2cc3c(N)c(C(=O)Nc4ccc(OC)cc4)sc3nc2C)cc1` was tested. Which growth did it give?
Its growth is 11.6%.

With `CCSc1nc(-c2ccc(F)cc2)c(C#N)c(=O)[nH]1` as the compound, how does the growth read?
Its growth is 91.4%.

For `CC(=O)c1c(OCC#N)ccc2c(C)cc(=O)oc12`, which growth is on record?
The growth was 93.2%.

Which growth does the source give for `COc1ccc(C(C)C=O)cc1` (centres undefined) here?
The growth was 134%.

How did the growth turn out when `O=C1c2c(c3c4ccccc4[nH]c3c3ccc4ccccc4c23)C(=O)N1CCN1CCOCC1` was run?
Its growth is 58.6%.

`C[n+]1c2ccccc2c(Nc2ccc(N3CCCCC3)cc2)c2[nH]c3ccccc3c21` was tested. Which growth did it give?
Its growth is -73.8% (active).

For `CC(C)C(NC(=O)CN)C(=O)O` (centres undefined), which growth is on record?
The growth was 104%.

`CCCCCCCCCCCCCCCCN(CC)CC` was tested. Which growth did it give?
Its growth is -85.3% (active).

With `Nc1nc2c(c(-c3nc(N)nc4c3CCc3ccccc3-4)n1)CCc1ccccc1-2` as the compound, how does the growth read?
Its growth is 112%.

How did the growth turn out when `O=C(Nc1ccc(Cl)cc1)c1cc2cc(F)ccc2cc1O` was run?
Its growth is -1.3% (active).

Which growth does the source give for `COc1cc(OC)c(/C=C/C(=O)c2c(N)cc(OC)cc2OC)c(OC)c1` here?
The growth was -17.1% (active).

With `COc1ccc(-c2ccc3ncc4c(c3c2)n(-c2ccc(N3CCNCC3)c(C(F)(F)F)c2)c(=O)n4C)cn1` as the compound, how does the growth read?
The growth was -87% (active).

For `CCOC(=O)N1CCC(N=C2CSc3nnc(-c4cc(C(F)(F)F)cc(C(F)(F)F)c4)n3N2)CC1`, which growth is on record?
Its growth is 2.22% (active).

`COc1cccc2c(=O)c3c(sc12)c(NCCN(C)C)nc1ccccc13` was tested. Which growth did it give?
The growth was 12.7%.

Which growth does the source give for `Cc1ccc(C(=O)Nc2ccc(Cl)cc2C(=O)NCc2ccccc2)cc1` here?
The growth was 83%.

With `COc1ccc(-c2cnoc2-c2cc(OC)c3c(c2)OCCO3)cc1` as the compound, how does the growth read?
Its growth is 20.4%.

Which growth does the source give for `CC(=O)n1cc(C=O)c2ccccc21` here?
Its growth is 112%.

For `CC(C)C1CCC(C)C(O)C1` (centres undefined), which growth is on record?
Its growth is 98.5%.

Which growth does the source give for `NC(N)=Nc1ccc(Oc2cccc(NC(N)=Nc3ccc(Br)cc3)c2)cn1` here?
The growth was 8.74% (active).
